The full list was thinned out, with hits kept by preference.
15-hLO-2 inh: 15-hLO-2 (ALOX15B) enzyme inhibition | O15296 | purified 15hLO-2, xylenol orange hydroperoxide absorbance | Potency, µM (top dose mostly 57.1 µM), inactives show at the top dose activity change, negative = inhibition, hits mostly inhibitors | 110,000 tested, 0.56% active | AID 881; note: nearly all actives have a fitted effect of over 60% in size
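Enzyme 50 nM, AA 45 uM, 25 mM Hepes pH 7.5 + 0.01% Triton X-100; cpd preinc 15 min RT, rxn 90 min RT; stop/detect with 200 uM XO + 300 uM Fe(II) in 50 mM H2SO4, 30 min; A573/A405.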
ALOX15 inhib: 15-hLO (ALOX15) enzyme inhibition | P16050 | purified 15hLO-1, xylenol orange hydroperoxide absorbance | Potency, µM (doses to about 57.1 µM), without a hit: at the highest dose activity change, negative = inhibition, actives largely listed as inhibitors | 74,000 tested, 1.4% active; note: nearly all actives have a fitted effect of over 55% in size
Target sequence (P16050 whole entry, looked up): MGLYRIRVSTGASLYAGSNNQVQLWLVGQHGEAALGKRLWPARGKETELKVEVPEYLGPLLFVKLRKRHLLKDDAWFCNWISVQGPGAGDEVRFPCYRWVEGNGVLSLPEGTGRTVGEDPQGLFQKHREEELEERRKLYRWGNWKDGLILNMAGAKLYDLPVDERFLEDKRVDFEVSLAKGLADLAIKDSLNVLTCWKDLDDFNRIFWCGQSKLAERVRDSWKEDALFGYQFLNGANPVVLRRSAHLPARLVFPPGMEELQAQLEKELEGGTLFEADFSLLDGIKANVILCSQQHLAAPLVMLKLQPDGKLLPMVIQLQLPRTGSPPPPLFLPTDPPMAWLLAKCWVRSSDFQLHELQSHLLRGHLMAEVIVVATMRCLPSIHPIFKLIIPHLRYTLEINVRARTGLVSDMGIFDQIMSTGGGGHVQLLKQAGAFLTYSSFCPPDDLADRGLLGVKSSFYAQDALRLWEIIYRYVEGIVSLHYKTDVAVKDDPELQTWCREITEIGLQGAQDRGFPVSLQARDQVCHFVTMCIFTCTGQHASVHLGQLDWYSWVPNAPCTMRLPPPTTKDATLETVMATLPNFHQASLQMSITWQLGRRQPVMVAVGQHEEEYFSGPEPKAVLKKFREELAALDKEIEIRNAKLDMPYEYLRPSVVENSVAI
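Quantitative HTS in 25 mM Hepes pH 7.5 containing 0.01% Triton X-100: human 15hLO-1 at 40 nM, arachidonic acid at 50 uM, 6 min turnover. Product quantified via ferrous oxidation/xylenol orange, 573:405 nm absorbance ratio.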
Numbers without * were called inactive; ? = inconclusive; nt = no result shown; [ ] = another dose, or the depositor's remark. Calls come from the whole dose curve; as a rule, active = well fitted inhibition curve with a large enough effect; inconclusive = small, poorly fitted or top-dose-only effect; inactive = no such curve, though single readings can be large or run the other way. % is set by controls: 0 for no effect and ±100 for the full control effect; potency is the fitted concentration of half-maximal effect.

SMILES | 15-hLO-2 inh | ALOX15 inhib
O=C(Nc1ccc2c(c1)OCO2)N1CCN(C/C=C/c2ccccc2)CC1 | 17.3% | 31.6µM*
CC1=C/C(=N/O)C([C@H]2C=C(C)CC(C)(C)[C@@H]2O)C(C)(C)C1 (some centres not stated) | -2.0%[11.4 µM] | 0.0%[11.4 µM]
COc1ccc(OC)c(C2CC(=O)N3CN(c4cccc(Cl)c4C)CSC3=C2C#N)c1 (configuration not stated) | 10µM* | ?
CSc1ccc(C2NC(=O)c3c(sc4c3CCN(C)C4)N2)cc1 (configuration not stated) | 32.1% | ?
CC[C@@]1(O)C(=O)COc2c1cc1n(c2=O)Cc2c-1nc1cccc(C(C)C)c1c2[Si](C)(C)C | -14.8% | nt
c1ccc(-c2nn3c(Cn4cnc5ccccc54)nnc3s2)cc1 | 6.0% | ?
Cc1cccc(CNc2ccnc(-c3ccccc3CN(C)C)n2)c1 | 44.6% | 2.0%
CC(C)c1ccc(CNc2ccc(N3CCOCC3)cc2)cc1 | -12.6%[2.29 µM] | 7.94µM*
CCOC(=O)c1c(NC(=O)OC)sc2c1CCC2 | -3.1% | -13.1%
Cc1ccc([C@@]2(C)CC/C(=N/N=C3\CC[C@](C)(c4ccc(C)c(C)c4)c4cc(C)c(C)cc43)c3cc(C)c(C)cc32)cc1C | -5.8%[11.4 µM] | 11.3%[11.4 µM]
COc1ccc(OC)c(C2C(C#N)=C(N)Oc3cc(C)[nH]c(=O)c32)c1 (configuration not stated) | 4.8% | nt
COC(=O)NC(=S)Nc1ccc(Oc2ccc(Cl)cc2)c(Cl)c1 | -19.9% | nt
COc1ccc(N(C(=O)C(C)C)S(=O)(=O)c2cccs2)cc1 | -1.9% | nt
OCC1OC(n2cnc3c(=S)nc[nH]c32)C(O)C1O (configuration not stated) | 0.9% | -5.8%
CN(C)c1ccc(N/C=C/C(=O)c2ccco2)cc1 | 25.1µM* | nt
N.N.O=C(O)C1(C(=O)O)CCC1.[Pt] | -5.8% | 0.631µM*
N#C/C(=C(\O)C(=O)O)c1ccc(-c2cccc3ccccc23)cc1 | -8.0%[11.4 µM] | -4.7%[11.4 µM]
N#CC1=C2SCC(O)(c3ccccc3)N2C(=O)CC1c1ccccc1F (configuration not stated) | -11.9% | nt
Clc1ccccc1-c1nc(Nc2ccncc2)c2ccccc2n1 | 55.7% | 3.5%
COc1ccc(S(=O)(=O)N=C2C=C(C)C(=O)C(C)=C2)cc1 | -26.5% | nt
COc1ccc(C2CC(=O)N3C(=C2C#N)SCC3(O)c2ccccc2)cc1 (configuration not stated) | -16.3% | -23.5%
Cc1ccc(NC(=O)COc2ccc(/C=N/NC(=O)CSCc3ccccc3)cc2)cc1 | 3.4%[11.4 µM] | nt
O=c1cnc2cnc(Oc3cccc(Cl)c3)nc2n1C1CC1 | -4.7% | -8.4%
CN1CCc2c(sc3c2C(=O)NC(c2ccc(-c4cccc(Cl)c4)o2)N3)C1 (configuration not stated) | nt | 2.51µM*
COc1cc(OC)c2c(=O)c(-c3ccc4c(c3)OCO4)coc2c1 | 3.1% | 0.9%
SMILES | 15-hLO-2 inh | ALOX15 inhib
CCOC(=O)c1c2ccc(OCC(=O)N/N=C/c3ccc(C)cc3)cc2n2ccccc12 | 15.8µM* | nt
COc1ccc(-c2ccc(CCC(=O)O)n2CC(C)C)cc1 | -11.6% | nt
CC(/C=C1\N=C(SCc2ccccc2Cl)SC1=O)=C\c1ccccc1 | 25.1µM* | nt
CC(=O)N1CCN(c2ccc(NC(=O)c3ccc(C(C)(C)C)cc3)cc2)CC1 | 5.0%[11.4 µM] | -14.5%
COc1ccc(OC)c(C2CC(=O)N3CN(c4ccccc4F)CSC3=C2C#N)c1 (configuration not stated) | 31.6µM* | ?
N#Cc1nc(-c2cccc3ccccc23)oc1NCCN1CCCCC1 | 33.2% | nt
CCOc1ccc(OCC(=O)c2c(O)c3ccccc3oc2=O)cc1 | ? | 15.8µM*
N#CC1=C2SCN(c3ccccc3)CN2C(=O)CC1c1ccccc1Cl (configuration not stated) | 7.94µM* | ?
Oc1c(Cl)ccc(Cl)c1Cl | 13.5% | -2.1%
COC(=O)NC/C=C\c1nc(CCCO)co1 | nt | 12.8%[11.4 µM]
O=c1cnc2cnc(Oc3ccccc3)nc2n1Cc1cccs1 | -2.9% | -12.3%
O=C(C1CCCCC1)N1CCCC(c2nc3c(nnn3Cc3ccccc3)c(=O)[nH]2)C1 (configuration not stated) | -11.9% | 15.8µM*
CC(C)C[C@H]1COC(c2ccc(Br)cc2)=N1 | 27.4%[0.0915 µM] | nt
O=C(CSC1=NS(=O)(=O)c2ccccc21)Nc1ccccc1 | 12.6µM* | -26.6%
Nc1cccc(Nc2nc(OC(C(F)(F)F)C(F)(F)F)nc(OC(C(F)(F)F)C(F)(F)F)n2)c1 | 21.6% | nt
CC(C)[C@H](NC(=O)NCCc1ccccc1)C(=O)O | 4.3% | nt
N#CC1=C(N)C2=C(N3CCCCC3)CCCC2C1(C#N)C#N (configuration not stated) | ? | 12.6µM*
CN(C)c1ncc2nc(-c3ccc(Cl)cc3)c(=O)n(CCC#N)c2n1 | 7.6% | 9.8%
CCN(CCO)C[C@H]1CCC[C@H]2CCCC[C@@H]21 | 2.4%[11.4 µM] | -6.1%[11.4 µM]
CN(C)c1ccc(-c2nc(NCc3cccnc3)c3ccccc3n2)cc1 | 33.9% | 20µM*
Cc1ccc(C)c(-c2ccc(C(=O)O)o2)c1 | -11.8%[0.0915 µM] | nt
C[C@@H](C(=O)NCc1ccc(C(F)(F)F)nc1)[C@H]1C[C@]1(C)[C@H](NC(=O)OCc1ccccc1)c1ccccc1 | 11.3% | nt
CCCCC/C=C\C[C@H](O)/C=C\c1cccc(C[C@H](O)CCCCO)n1 | -18.9% | 20µM*
CCC/C=C(\CCC)C(NC(=O)c1ccc(C(F)(F)F)cc1)c1ccc(C(F)(F)F)cc1 (configuration not stated) | 10.8% | nt
Cc1cc(N)c2ccccc2[n+]1CCCCCCCCCC[n+]1c(C)cc(N)c2ccccc21 | 21.4% | ?
SMILES | 15-hLO-2 inh | ALOX15 inhib
c1cncc(-c2cc(NCc3cccs3)ncn2)c1 | ? | 25.1µM*
COc1ccc(OCC(=O)c2c(O)c3ccccc3oc2=O)cc1 | -21.9% | ?
COc1cc(OC)cc(C(=O)NCCNC(=O)c2ccccc2)c1 | 8.0% | 3.4%
CC(C)C1C(C#N)=C(N)SC(N)=C1C#N | -5.1% | ?
CN1CCc2c(sc3c2C(=O)NC(c2cccs2)N3)C1 (configuration not stated) | 51.0% | 3.16µM*
CCCCCC/C=C\CCCCCCCc1cccc(O)c1C(=O)O | ? | 1.58µM*
CC(C)Nc1oc(-c2cccc3ccccc23)nc1C#N | 5.1% | 3.98µM*
CCOc1ccc(CNc2ccc3c(c2)nc(C)n3C)cc1 | 23.2% | 13.3%
O=C(/C=C/c1ccc(O)c(O)c1)O[C@@H](C(=O)O)[C@@H](OC(=O)/C=C/c1ccc(O)c(O)c1)C(=O)O | 9.3% | ?
CCc1ccccc1N1CSC2=C(C#N)C(c3cc(OC)c(OC)cc3OC)CC(=O)N2C1 (configuration not stated) | 10µM* | ?
CCCCCCCCCCCCCCC[C@H](O)[C@H](N)CO | 11.7% | 13.2%
COCn1c2ccccc2c2nnc(C(=O)O)nc21 | nt | 8.6%[11.4 µM]
O=C(Nc1ccccc1N1CCCC1)c1ccc2c(c1)OCO2 | 3.1% | ?
CCN(CC)CCC[C@H](C)Nc1c2ccc(Cl)cc2nc2ccc(OC)cc12 | 29.7%[25.6 µM] | -4.4%[25.6 µM]
CS(=O)(=O)N(CC(=O)O)c1ccccc1 | nt | 4.7%
COc1cc(OC)cc(C(=O)NC(=S)NCCc2ccccc2)c1 | 7.94µM* | nt
N#CC1=C2SCN(Cc3ccccc3)CN2C(=O)CC1c1ccccc1F (configuration not stated) | -27.7% | ?

Compound activity deposited in PubChem BioAssay by National Center for Advancing Translational Sciences (NCATS).
